From PubChem BioAssay (NCI)
The panel holds about 79,000 compounds, 15% with a hit somewhere; the sample as a whole holds those more often. No stated cut-off is given here; in the data, active means growth inhibition above about 70%; inactive means the rest.

Experiments:
[1] = NCI Yeast Anticancer Drug Screen. Data for the rad50 strain (AID 155);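 further: 0% = growth of vehicle-only cultures of the same strain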; details: S. cerevisiae rad50 strain growth inhibition; at 50.0 µM; active compounds read high
How it was run: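 Genetically altered yeast (DNA repair pathway); compound treatment; growth inhibition vs vehicle ctrl.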

[2] = NCI Yeast Anticancer Drug Screen. Data for the mec2-1 strain (AID 157); details: S. cerevisiae mec2-1 strain, at 50.0 µM, active compounds read high
How it was run: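 Mutant yeast (mec2-1) grown with compound; growth inhibition relative to vehicle control reported.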

[3] = NCI Yeast Anticancer Drug Screen. Data for the sgs1 mgt1 strain (AID 161);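 further: 0% = growth of cultures given vehicle only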; details: S. cerevisiae sgs1 mgt1 strain, at 50.0 µM, active compounds read high
How it was run: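 Percent growth inhibition was derived by comparing compound-exposed mutant yeast with vehicle-exposed cultures. The strain carries alterations in DNA damage repair.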

[4] = NCI Yeast Anticancer Drug Screen. Data for the cln2 rad14 strain (AID 165);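 further: 0% = growth equal to vehicle treated cultures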; details: S. cerevisiae cln2 rad14 strain, at 50.0 µM, active compounds read high
How it was run: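 Readout is yeast growth inhibition versus vehicle-treated controls, using a strain with cln2 and rad14 alterations exposed to compound.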

[5] = NCI Yeast Anticancer Drug Screen. Data for the bub3 strain (AID 167); details: S. cerevisiae bub3 mutant strain, at 50.0 µM, active compounds read high
How it was run: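 Yeast carrying a defined mutation is treated with each compound, and growth is compared with that of vehicle-exposed cells to give inhibition.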

[6] = NCI Yeast Anticancer Drug Screen. Data for the mlh1 rad18 strain (AID 175); details: S. cerevisiae mlh1 rad18 strain growth inhibition; at 50.0 µM; active compounds read high
How it was run: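 Genetically defined yeast (DNA repair-deficient) exposed to compounds; growth inhibition determined relative to vehicle.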

Measured: growth inhibition

O=C(O)CCNc1cccs1
inactive: [1] -19.6% | [2] -1.75% | [3] -26.5% | [4] -63.8% | [5] -4.85% | [6] -19.9%

O=C(Nc1ccc(Cl)cc1)OCCSc1nc2ccccc2s1
inactive: [1] -6.05% | [2] -30.1% | [3] 21.5% | [4] 9.35% | [5] 4.55% | [6] -3.9%

COc1ccccc1CNCCCCCCNCCSSCCNCCCCCCNCc1ccccc1OC
inactive: [1] 6.55% | [2] 5.1% | [3] 7.4% | [4] -36.7% | [5] -2.35% | [6] 32.5%

CC1(C)CN(CCO)C(C)(C)CN1CCO
inactive: [1] 13.4% | [2] 7.35% | [3] 7.2% | [4] 12.4% | [5] -27.7% | [6] -10.1%

N#Cc1c2c([nH]c(=O)c1C#N)CCCC2
inactive: [1] 15.5% | [2] 10.5% | [3] 3.2% | [4] 9.15% | [5] -8.75% | [6] -23.1%

Cn1c(Cl)cn2c3nc4ccccc4nc3c(=O)c(C#N)c12
inactive: [1] 6.1% | [2] -29.2% | [3] -52.1% | [4] 1.3% | [5] -18.1% | [6] -4%

COc1cc(SC)c(OC)cc1C
inactive: [1] 4.15% | [2] 0.65% | [3] -12.4% | [4] -22.4% | [5] -6% | [6] 4.85%

Clc1ccc(-c2ccncc2)cc1
inactive: [1] 17.1% | [2] -9.15% | [3] 7.2% | [4] -69.7% | [5] 13.1% | [6] 5.7%

OCCOc1ccc(OCCO)cc1
inactive: [1] -2.1% | [2] -5.65% | [3] -8.95% | [4] -39.7% | [5] 9.9% | [6] -8.45%

CCOc1cccc(-c2ccccc2)c1
inactive: [1] 18.3% | [2] 17.6% | [3] 16.9% | [4] 9.35% | [5] 1.1% | [6] -0.35%

COc1cccc(-n2cnc3c(=O)[nH]cnc32)c1
inactive: [1] -18.7% | [2] -13.3% | [3] -10.9% | [4] -34.9% | [5] -5.65% | [6] -40%

O=c1ccc2c(O)cc(O)cc2o1
inactive: [1] -8.9% | [2] -5.9% | [3] -13.7% | [4] 5.05% | [5] 8.35% | [6] -8.5%

Clc1ccc(Cl)c(Nc2ccnc(SCc3ccccc3)n2)c1
inactive: [1] 42.1% | [2] 25.9% | [3] -27.5% | [4] 14.4% | [5] -7% | [6] 24.9%

CSC1(C)C(=O)Nc2cccc([N+](=O)[O-])c21 (configuration not stated)
inactive: [1] -9.85% | [2] -20.1% | [3] 1% | [4] -7.5% | [5] 11.8% | [6] 2.45%

CCC(C(O)C(C)C)[N+](=O)[O-] (configuration not stated)
inactive: [1] 14.2% | [2] 1.45% | [3] 6.35% | [4] -6.5% | [5] 0.05% | [6] 3.3%

N#C/C(=C\c1ccccc1)C(NO)Nc1ccccc1 (configuration not stated)
inactive: [1] -31.1% | [2] -10.2% | [3] -1.4% | [4] 0.05% | [5] 6.65% | [6] -14.8%

CN(C)CCNC(=O)c1ccc2nc3c(nc2c1)C(=O)c1ccccc1-3
inactive: [1] -9.4% | [2] -2.85% | [3] 31.3% | [4] 36.8% | [5] 3.6% | [6] 15.9%

CCCCCNC(=S)NNC(N)=O
inactive: [1] 4.2% | [2] -0.15% | [3] -12.8% | [4] -0.7% | [5] 5.25% | [6] -0.75%

ClCC1OC1CCl (configuration not stated)
inactive: [1] 22.1% | [2] 3.05% | [3] 1.1% | [4] -10.6% | [5] 9.8% | [6] 1.95%

ONc1ncnc2nc[nH]c12
inactive: [1] -8.65% | [2] 5.4% | [3] 3.8% | [4] -1.65% | [5] -2.45% | [6] -11.3%

CCCCN1CSC(=S)N(CCCC)C1
inactive: [1] 39.5% | [2] 45.5% | [3] 59.2% | [4] -10.4% | [5] 51.4% | [6] 37%

CC(=O)C1CCC(C)(O)CC1=O (configuration not stated)
inactive: [1] -0.6% | [2] -18% | [3] -14.5% | [4] -9.35% | [5] -8.4% | [6] -3.65%

Nc1cc2c(O)cc(S(=O)(=O)O)cc2cc1S(=O)(=O)O
inactive: [1] -5.9% | [2] 8.15% | [3] 2.35% | [4] 14.1% | [5] 34.2% | [6] -4.3%

CCS(=O)(=O)c1ccc(NC(=O)OCc2ccccc2)cc1
inactive: [1] 12.1% | [2] 23.4% | [3] 22.4% | [4] -4.4% | [5] 25.5% | [6] -2.4%

NC(=O)C(CO)NC(=O)c1ccc[n+](Cc2ccccc2)c1 (configuration not stated)
inactive: [1] 5.3% | [2] -1.6% | [3] -1.2% | [4] -4.5% | [5] 0.15% | [6] 27.9%

OCCCOCc1ccccc1
inactive: [1] 39.8% | [2] 27.4% | [3] 30.9% | [4] 30.3% | [5] 17.5% | [6] 12.2%

CCCn1c(C)nc2c(N)cc(C)cc21
inactive: [1] -5.9% | [2] -2.9% | [3] -6.05% | [4] -44.5% | [5] -1.5% | [6] -0.8%

OC1(C#CC2(O)CCCC2)CCCC1
inactive: [1] -8.9% | [2] -11.9% | [3] 15.4% | [4] -8.05% | [5] -1.2% | [6] 23.9%

COc1cc2ccc(=O)oc2cc1O
inactive: [1] 14.6% | [2] 9.35% | [3] 9.05% | [4] 19.4% | [5] 16.4% | [6] 4.05%

O=C(CC/C=C(/CS(=O)(=O)c1ccccc1)S(=O)(=O)c1ccccc1)c1ccccc1
inactive: [1] 20.3% | [2] -15.1% | [3] -5.75% | [4] -24.1% | [5] -6.15% | [6] 13.4%

COC(=O)C(=O)C(/C=N/C(=S)NC1CCCCC1)=C(\O)c1ccc(F)cc1
inactive: [1] -32.3% | [2] -24.7% | [3] -8.5% | [4] -5.05% | [5] -15.8% | [6] -2.7%

CN(CCCCl)Cc1ccccc1
inactive: [1] 1.85% | [2] -26.8% | [3] -24.7% | [4] 1.35% | [5] -14.3% | [6] -7.55%

O=C(O)/C1=C/CCC(C(=O)O)CCC1 (configuration not stated)
inactive: [1] -4.15% | [2] -1.95% | [3] -7.35% | [4] -44.6% | [5] -12.5% | [6] 22.9%

COc1ccc(CCC2c3cc(OC)c(OC)cc3CCN2C)cc1OC (configuration not stated)
inactive: [1] -41.5% | [2] -15.7% | [3] -6.75% | [4] 5.35% | [5] -19.9% | [6] -4.85%

Cc1ccc(NC(=O)CC2Sc3ccccc3NC2=O)c(C)c1 (configuration not stated)
inactive: [1] -7.6% | [2] -7.35% | [3] 7.5% | [4] -4.4% | [5] -20.3% | [6] -11.8%

COc1ccc(C2(C(=O)O)CC(C)=C(C)CC2C(=O)O)cc1 (configuration not stated)
inactive: [1] -1.45% | [2] -9.05% | [3] -5.25% | [4] 0.6% | [5] -11.7% | [6] 7%

OC1(Cc2ccccn2)CCCc2ccccc21 (configuration not stated)
inactive: [1] 7.5% | [2] 9.55% | [3] -1.95% | [4] -15.3% | [5] -8.45% | [6] 4.95%

Cc1ccc(C(=O)c2ccccc2)cc1
inactive: [1] 26.1% | [2] 23.5% | [3] -11.8% | [4] -8.75% | [5] -0.6% | [6] -1.7%

O=C1CSC(/C(=C\c2ccc(Cl)cc2)c2nc3ccccc3[nH]2)=N1
inactive: [1] 11.3% | [2] 11.2% | [3] -4.15% | [4] 11.7% | [5] 12.2% | [6] 4.3%

CC(=O)OCC1OC(n2c(C)c(N=Nc3ccccc3)c(C)c(C#N)c2=S)C(OC(C)=O)C(OC(C)=O)C1OC(C)=O (configuration not stated)
inactive: [1] -17.7% | [2] -17.6% | [3] -1.7% | [4] -1% | [5] -10.3% | [6] 14.8%

CC(C)OC(=O)NCc1cccs1
inactive: [1] -10.1% | [2] -2.6% | [3] 6.7% | [4] -92.8% | [5] 1.7% | [6] -11.1%

C=C1C2CC3CCC2C(OC(=O)c2ccccc2C(=O)O)C13 (configuration not stated)
inactive: [1] -0.45% | [2] -11.2% | [3] 1.4% | [4] 14.8% | [5] -2.2% | [6] -19.3%
